Measured values as given in PubChem BioAssay (NCI).
The panel holds about 79,000 compounds, 15% with a hit somewhere; the sample as a whole holds those more often. Unmarked numbers belong to inactive results. Active and inactive are the calls of the source. Cut-off read from the data, not from the text of the source: active = growth inhibition above about 70%; inactive = the rest.

Key:
[1] = NCI Yeast Anticancer Drug Screen. Data for the rad50 strain (AID 155);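 note: 0% = growth of vehicle-only cultures of the same strain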; details: S. cerevisiae rad50 strain growth inhibition, active compounds read high
In short: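 Inhibition values express reduced yeast growth in compound-treated cultures relative to vehicle-treated controls.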

[2] = NCI Yeast Anticancer Drug Screen. Data for the mec2-1 strain (AID 157); details: S. cerevisiae mec2-1 strain, active compounds read high
In short: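 Strain: mec2-1 (DNA repair/cell cycle alteration). Compound exposure, then growth measured; inhibition expressed relative to vehicle.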

[3] = NCI Yeast Anticancer Drug Screen. Data for the sgs1 mgt1 strain (AID 161);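 note: 0% = growth of cultures given vehicle only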; details: S. cerevisiae sgs1 mgt1 strain, active compounds read high
In short: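 Read-out: growth inhibition vs vehicle controls. Cells: mutant yeast strain deficient in DNA damage repair.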

[4] = NCI Yeast Anticancer Drug Screen. Data for the cln2 rad14 strain (AID 165);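 note: 0% = growth equal to vehicle treated cultures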; details: S. cerevisiae cln2 rad14 strain, active compounds read high
In short: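 Compounds are applied to the cln2 rad14 yeast strain, and growth is then compared with that of vehicle-treated cultures to give inhibition.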

[5] = NCI Yeast Anticancer Drug Screen. Data for the bub3 strain (AID 167); details: S. cerevisiae bub3 mutant strain, active compounds read high
In short: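 Steps: expose the mutant yeast strain to compound; grow alongside vehicle-treated cultures; measure growth; express inhibition against the vehicle cultures.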

[6] = NCI Yeast Anticancer Drug Screen. Data for the mlh1 rad18 strain (AID 175); details: S. cerevisiae mlh1 rad18 strain growth inhibition, active compounds read high
In short: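 Read-out is yeast growth inhibition, calculated against vehicle-only controls. The compound was applied to a strain engineered with DNA damage repair alterations.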

[7] = at 5.0 µM (retest, dose inferred, filed as 0.5)
[8] = at 50.0 µM (retest, dose inferred, filed as 5.0)

Row | SMILES | growth inhibition [1, 7] | growth inhibition [1, 8] | growth inhibition ([1]; at 50.0 µM) | growth inhibition [2, 7] | growth inhibition [2, 8] | growth inhibition ([2]; at 50.0 µM) | growth inhibition [3, 7] | growth inhibition [3, 8] | growth inhibition ([3]; at 50.0 µM) | growth inhibition [4, 7] | growth inhibition [4, 8] | growth inhibition ([4]; at 50.0 µM) | growth inhibition [5, 7] | growth inhibition [5, 8] | growth inhibition ([5]; at 50.0 µM) | growth inhibition [6, 7] | growth inhibition [6, 8] | growth inhibition ([6]; at 50.0 µM)
1 | Nc1cn(C2OC(CC(c3ccccc3)(c3ccccc3)c3ccccc3)C(O)C2O)c(=O)[nH]c1=O (configuration not stated) | 99% (active) | 99% (active) | 39% | 97% (active) | 97% (active) | 34.9% | 99% (active) | 99% (active) | 42.1% | 96% (active) | 96% (active) | 37.5% | 66% | 66% | 46.5% | 97% (active) | 97% (active) | 34.6%
2 | O=C(/C=C(\OB(F)F)c1ccccc1)c1ccccc1 | -2% | -4% | 100% (active) | -18% | -19% | 98.9% (active) | -4% | 2% | 97.4% (active) | -8% | 4% | 98.4% (active) | 2% | -1% | 98.2% (active) | 1% | -13% | 97.9% (active)
3 | CCN(CC)C(=S)N/N=C/c1cc(OC)ccc1O | -15% | 65% | 69.9% | -43% | 93% (active) | 73.2% (active) | -33% | 95% (active) | 62.4% | -6% | 62% | 53.5% | -38% | 84% (active) | 61.5% | -30% | 78% (active) | 26.6%
4 | NS(=O)(=O)c1ccc(NC(=S)/N=C/c2c(O)c3ccccc3[nH]c2=O)cc1 | 20% | 55% | 22.4% | 17% | 26% | -0.65% | -29% | 0% | 25.4% | 3% | 7% | -4.25% | -10% | -8% | -11.8% | 21% | 30% | 27.4%
5 | CCCC1=C(c2ccccc2)C(O)(c2ccccc2)C(CCC)C1=O (configuration not stated) | 0% | 46% | 97.8% (active) | 4% | 47% | 96.4% (active) | 0% | 37% | 96.2% (active) | -9% | 19% | 95.3% (active) | -3% | 69% | 93.3% (active) | 4% | 47% | 95.8% (active)
6 | O=[N+]([O-])c1cc2[nH]cnc2c([N+](=O)[O-])c1NCc1ccccc1 | 0% | 47% | 68.5% | 0% | 29% | 34.3% | -1% | 45% | 80.5% (active) | -2% | 34% | 24.2% | -4% | 25% | 33.1% | -3% | 44% | 72.5% (active)
7 | CC(C)CC(N)C(=O)NNc1ccccc1 (configuration not stated) | 29% | 94% (active) | 96.8% (active) | 23% | 96% (active) | 84.2% (active) | 30% | 97% (active) | 88.6% (active) | 19% | 83% (active) | 94.2% (active) | 37% | 96% (active) | 97.5% (active) | 72% (active) | 99% (active) | 98% (active)
8 | CN=S(=O)(OCCCCCCCCCOS(=O)(=NC)c1ccc(C)cc1)c1ccc(C)cc1 (configuration not stated) | 17% | 12% | 42.5% | 14% | 6% | 70% (active) | 16% | 15% | 19.7% | 29% | -1% | -5.85% | 20% | 20% | -35.3% | 18% | 11% | -80.8%
9 | O=[N+]([O-])/C(C(Cl)=C(Cl)Cl)=C(/Nc1ccccc1)SCc1ccccc1 | 32% | 100% (active) | 12.3% | 32% | 100% (active) | 26.1% | 13% | 99% (active) | 18.9% | 21% | 97% (active) | 14.6% | 28% | 94% (active) | 43.4% | 38% | 100% (active) | 50.6%
10 | CCc1nc2ccc(N=NN(C)C)cc2[nH]1 | 21% | 73% (active) | 84.5% (active) | 19% | 80% (active) | 92% (active) | 18% | 96% (active) | 74.2% (active) | 22% | 87% (active) | 88.1% (active) | 18% | 97% (active) | 88.5% (active) | 24% | 91% (active) | 91.3% (active)
11 | CC(=O)/C(=C\c1c(Cl)cccc1Cl)C(=O)CCN(C)C | 18% | 99% (active) | 75.8% (active) | 17% | 99% (active) | 70.5% (active) | 8% | 99% (active) | 81.6% (active) | 25% | 99% (active) | 41.2% | 27% | 99% (active) | 65.8% | 16% | 99% (active) | 67.9%
12 | CN1c2ccccc2S(=O)(=O)n2c(CCc3ccccc3)nnc21 | 1% | 10% | 14.3% | 5% | 13% | -3% | 10% | 10% | -6.9% | 17% | 14% | 9.85% | 9% | 15% | -10.7% | 10% | 17% | 32.5%
13 | COc1cccc(-c2cc(=O)c3c(C)ccnc3[nH]2)c1 | 8% | 8% | 80.5% (active) | 4% | 4% | 49.8% | 15% | 15% | 70.8% (active) | -4% | -4% | 30% | -9% | -9% | 68% | 14% | 14% | 61.8%
14 | CCCCc1c2c(nc3c1CCc1cc4cc5c(nc4nc1-3)-c1nc3c(c(CCCC)c1CC5)CCCC3=O)C(=O)CCC2 | 71% (active) | 97% (active) | 97.7% (active) | 86% (active) | 97% (active) | 97.2% (active) | 54% | 97% (active) | 98% (active) | 90% (active) | 96% (active) | 95.9% (active) | 97% (active) | 96% (active) | 97.2% (active) | 86% (active) | 96% (active) | 97.3% (active)
15 | O=C1OC(OC/C(Br)=C(/Br)COC2OC(=O)C(Cl)=C2Cl)C(Cl)=C1Cl (configuration not stated) | 93% (active) | 99% (active) | 99.2% (active) | 64% | 99% (active) | 99.4% (active) | 97% (active) | 100% (active) | 98.9% (active) | 71% (active) | 98% (active) | 97.3% (active) | 84% (active) | 99% (active) | 98.8% (active) | 97% (active) | 99% (active) | 98.7% (active)
16 | CCc1ccc(C(=O)O)cc1 | -2% | -2% | 2.7% | -2% | -2% | -11.9% | -1% | 0% | -1.1% | -5% | -17% | 76.7% (active) | -6% | 2% | -15.2% | -5% | -3% | 10%
17 | CCOC(=O)C(C#N)c1cc(O)c(C(C#N)C(=O)OCC)cc1O (configuration not stated) | -2% | -2% | -5.45% | -3% | -4% | 6.85% | -4% | -6% | -1.65% | 0% | -10% | 55.5% | -1% | -5% | 13.4% | -2% | -5% | -6.9%
18 | CC(NC(=O)OCc1ccccc1)C(=O)NC(C(=O)O)C(C)C (configuration not stated) | 29% | 66% | 63.1% | 22% | 46% | 38% | 27% | 65% | 60.6% | 37% | 48% | 59.6% | 37% | 84% (active) | 34.9% | 14% | 86% (active) | 74% (active)
19 | Cc1ccc(NN(C)c2ccc(C)cc2)cc1 | -4% | 2% | 34.3% | -1% | -8% | 16.1% | -4% | -10% | -11.4% | 5% | -4% | 13.4% | 9% | 18% | 27.6% | -3% | 1% | 3.1%
